The panel holds about 83,000 compounds, 20% with a hit somewhere; the sample as a whole holds those more often.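 Compound tested at a single concentration for 48 hours in 96-well plates; a percent growth value below 10 was scored as active.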 Unmarked numbers belong to inactive results. Activity calls are given as the source filed them.
Key:
Test in all cases: NCI-60 one-dose screen, 48 h (100 = growth as untreated, 0 = no growth, -100 = all killed)
Settings in all cases: 10 µM
[1] = test system: NCI-H23 lung
[2] = test system: NCI-H226 lung
[3] = test system: NCI-H322M lung
[4] = test system: HOP-62 NSCLC
[5] = test system: NCI-H460 lung
[6] = test system: NCI-H522 lung
[7] = test system: A549/ATCC NSCLC
[8] = test system: 786-0 renal
[9] = test system: DU-145 prostate
[10] = test system: COLO 205 colon

O=C(CCCCC(=O)Nc1ccc2c(c1)/C(=C/c1ccc[nH]1)C(=O)N2)NO
growth [1]: 106%
growth [2]: 91.1%
growth [3]: 64.1%
growth [4]: 94.3%
growth [5]: 97.6%
growth [6]: 49.4%
growth [7]: 95.6%
growth [8]: 94.4%
growth [9]: 91.2%

O=C1c2ccc3c4c(ccc(c24)C(=O)N1CCNCc1ccccc1)C(=O)N(CCNCc1ccccc1)C3=O
growth [1]: -49.4% (active)
growth [2]: 115%
growth [3]: -43% (active)
growth [4]: 95.6%
growth [5]: -26.7% (active)
growth [6]: -51.2% (active)
growth [7]: 12.8%
growth [8]: 52.4%
growth [9]: 20.7%

CN(C)c1ccc(/C=C/C=N/NC(=O)c2cc(O)c(O)c(O)c2)cc1
growth [1]: 99.6%
growth [2]: 101%
growth [3]: 93.7%
growth [4]: 103%
growth [5]: 107%
growth [6]: -31.8% (active)
growth [7]: 98%
growth [8]: 103%
growth [9]: 109%

O=C1OCC2=C1C(c1cccc(Cl)c1)c1cc3c(cc1N2CCO)OCO3 (configuration not stated)
growth [1]: 31.7%
growth [2]: 23.4%
growth [3]: 42.8%
growth [4]: 31.4%
growth [5]: 7.53% (active)
growth [6]: -19.7% (active)
growth [7]: 27.6%
growth [8]: 35.7%
growth [9]: 11%

COc1ccc2c(c1)-c1c(c3cc(OC)ccc3n(CCN(C)C)c1=O)C2=O
growth [1]: 7.11% (active)
growth [2]: 22%
growth [3]: -14.4% (active)
growth [4]: 15.3%
growth [5]: -4.73% (active)
growth [6]: -11.5% (active)
growth [7]: -18.7% (active)
growth [8]: 32.3%
growth [9]: 5.1% (active)

CCn1cc(C(=O)O)c(=O)c2cnc(N3CCCC3)nc21
growth [1]: 105%
growth [2]: 94.5%
growth [3]: 97.3%
growth [4]: 108%
growth [5]: 110%
growth [6]: 101%
growth [7]: 96.1%
growth [8]: 92.6%
growth [9]: 119%

COc1cc(-c2cc(C(=O)N3CCN(C(=O)c4ccccc4NCc4cccs4)CC3)nc3cc(-c4ccccc4)nn23)cc(OC)c1OC
growth [1]: 85.6%
growth [2]: 78.7%
growth [3]: 72.1%
growth [4]: 87.5%
growth [5]: 38.4%
growth [6]: 18.6%
growth [7]: 50.7%
growth [8]: 85.2%
growth [9]: 81.7%

CN(C)CCOc1nc2ccccc2c2c1-c1ccc(Cl)cc1C2=O
growth [1]: -43.9% (active)
growth [2]: 3.47% (active)
growth [3]: -34% (active)
growth [4]: -20.4% (active)
growth [5]: -20.7% (active)
growth [6]: -65.5% (active)
growth [7]: -28.4% (active)
growth [8]: 12.7%
growth [9]: -14.2% (active)

COc1ccc(Nc2ncnc3c2c(SC)nn3-c2ccccc2)cc1
growth [1]: 89.8%
growth [2]: 85.5%
growth [3]: 82.4%
growth [4]: 96.7%
growth [5]: 99.4%
growth [6]: 61.3%
growth [7]: 86%
growth [8]: 93.9%
growth [9]: 101%

COc1ccc(Oc2nc(NC3CCCC3)nc(Sc3ccc(OC)cc3)n2)cc1
growth [1]: 79.6%
growth [2]: 67.4%
growth [3]: 90.5%
growth [4]: 75.7%
growth [5]: 47.7%
growth [6]: 66.9%
growth [7]: 72.8%
growth [8]: 79.9%
growth [9]: 91.7%

N=C(N)c1ccc(-c2ccc(-c3cccs3)s2)cc1
growth [1]: 83.8%
growth [2]: 82.3%
growth [3]: 2.2% (active)
growth [4]: 86.6%
growth [5]: -72.4% (active)
growth [6]: 76.4%
growth [7]: -44.8% (active)
growth [10]: -96.6% (active)
growth [9]: 0.967% (active)

COC(=O)C1=NNC(=S)N(c2cc(C)[nH]n2)C(=O)C1
growth [1]: 99.1%
growth [2]: 99.7%
growth [3]: 94.5%
growth [4]: 115%
growth [5]: 111%
growth [6]: 103%
growth [7]: 106%
growth [8]: 96.9%
growth [9]: 107%

CC(=O)c1cc(Br)ccc1O
growth [1]: 105%
growth [2]: 101%
growth [3]: 127%
growth [4]: 118%
growth [5]: 105%
growth [6]: 87.4%
growth [7]: 107%
growth [8]: 104%
growth [9]: 114%

Nc1ncn(C2OC(CO)C(O)C2O)c(=O)n1 (configuration not stated)
growth [1]: 30.3%
growth [2]: 29%
growth [3]: -0.0643% (active)
growth [4]: -23% (active)
growth [5]: -1.43% (active)
growth [6]: -12.7% (active)
growth [7]: 20.7%
growth [8]: 12.2%
growth [9]: -9.86% (active)

c1ccc([I+]c2ccccc2)cc1
growth [1]: 55.6%
growth [2]: 65.5%
growth [3]: 72.8%
growth [4]: 53.3%
growth [5]: 86.5%
growth [6]: 64.7%
growth [7]: 48.7%
growth [8]: 61%
growth [9]: 90%

O=[P@@]1(c2ccccc2)O[C@H](COCc2ccccc2)[C@@H](OCc2ccccc2)[C@H](OCc2ccccc2)[C@H]1O
growth [1]: 64.4%
growth [2]: 59%
growth [3]: 86.9%
growth [4]: 7.83% (active)
growth [5]: 74.7%
growth [6]: 42.2%
growth [7]: 83.3%
growth [8]: 65.3%
growth [9]: 90.6%

COc1ccc(/C=C/C(=O)Nc2ccc(-c3nc4ccc(F)cc4s3)cc2)cc1
growth [1]: 86.3%
growth [2]: 72.3%
growth [3]: 104%
growth [4]: 109%
growth [5]: 99.1%
growth [6]: 85.5%
growth [7]: 94%
growth [8]: 80.6%
growth [9]: 118%

FC(F)(F)c1ccc(-c2cnc(-n3cc(COCCN4CCCCC4)nn3)nc2NC2CCCCCC2)cc1
growth [1]: 67.7%
growth [2]: 78.7%
growth [3]: 54.4%
growth [4]: 52.4%
growth [5]: -68.3% (active)
growth [6]: -12.8% (active)
growth [7]: 10.6%
growth [8]: 51.1%
growth [9]: 57.7%

C#Cc1ccc(-n2c(/C=C/c3ccc(O)c(OC)c3)nc3ncccc3c2=O)cc1
growth [1]: 102%
growth [2]: 93.9%
growth [3]: 98.2%
growth [4]: 95.3%
growth [5]: 103%
growth [6]: 79%
growth [7]: 90.3%
growth [8]: 105%
growth [9]: 111%

Nc1nc(N=Nc2ccc(O)cc2)cc(=O)[nH]1
growth [1]: 101%
growth [2]: 114%
growth [3]: 104%
growth [4]: 102%
growth [5]: 107%
growth [6]: 112%
growth [7]: 111%
growth [8]: 105%
growth [9]: 116%

CCN(CC)CCNC(=O)c1ccc(NC(C)=O)cc1
growth [1]: 94.5%
growth [2]: 110%
growth [3]: 105%
growth [4]: 103%
growth [5]: 113%
growth [6]: 111%
growth [7]: 98.5%
growth [8]: 108%
growth [9]: 119%

O=C1/C(=C\c2ccc(Cl)cc2)CN(C(=S)Nc2ccccc2)C/C1=C\c1ccc(Cl)cc1
growth [1]: -52.8% (active)
growth [2]: -70.1% (active)
growth [3]: -20.7% (active)
growth [4]: -55.4% (active)
growth [5]: -70.8% (active)
growth [6]: -88.2% (active)
growth [7]: -21.4% (active)
growth [8]: -86% (active)
growth [9]: -73.2% (active)

O=C(O)CN1C(=O)c2cccc3cccc(c23)C1=O
growth [1]: 101%
growth [2]: 96.5%
growth [3]: 102%
growth [4]: 97.4%
growth [5]: 110%
growth [6]: 94.1%
growth [7]: 95.4%
growth [8]: 91.7%
growth [9]: 117%

COc1ccc(C2=Nc3c(C)nn(-c4ccccc4)c3NC(c3ccc(Oc4ccnc5cc(Cl)ccc45)c(OC)c3)C2)cc1 (configuration not stated)
growth [1]: 77.8%
growth [2]: 74.3%
growth [3]: 95.1%
growth [4]: 113%
growth [5]: 81.6%
growth [6]: 62.1%
growth [7]: 84%
growth [8]: 89.8%
growth [9]: 100%

CCOC(=O)N/N=C\C(C)=N\NC(=O)OCC
growth [1]: 101%
growth [2]: 119%
growth [3]: 89.5%
growth [4]: 96.3%
growth [5]: 102%
growth [6]: 89.2%
growth [7]: 92.6%
growth [8]: 101%
growth [9]: 106%

O=C1ON=[N+](c2ccc(Cc3ccc([N+]4=NOC(=O)C4CN4CCOCC4)cc3)cc2)C1CN1CCOCC1 (configuration not stated)
growth [1]: 62.1%
growth [2]: 85.5%
growth [3]: 82.5%
growth [4]: 77%
growth [5]: 82.9%
growth [6]: 37%
growth [7]: 69.1%
growth [8]: 74%
growth [9]: 101%

O=C1/C(=C/c2ccc([N+](=O)[O-])s2)Oc2ccccc21
growth [1]: -37% (active)
growth [2]: -0.59% (active)
growth [3]: -21.5% (active)
growth [4]: 3.77% (active)
growth [5]: -27.7% (active)
growth [6]: -68.8% (active)
growth [7]: -22.2% (active)
growth [8]: -37% (active)
growth [9]: 4.99% (active)

Cc1cc(C)c(NC(=O)c2sc3nc4c(cc3c2N)C(=O)CCC4)c(C)c1
growth [1]: 33%
growth [2]: 77.1%
growth [3]: 56.3%
growth [4]: 36.9%
growth [5]: 6.43% (active)
growth [7]: 23%
growth [8]: 30.4%
growth [10]: -6.14% (active)
growth [9]: 10%
